Bioassay records from PubChem BioAssay.
Rows were chosen to be rich in hits. Some 0.9% of all compounds tested hit in one or more screens of this group.
CDC25B CDK2 inh: human CDC25B-CDK2/CyclinA binding inhibition. AID 1259370. z-score (concentration not given with the values). 0.72% of 94,000 active. P30305+P24941. HTRF CDC25B-CDK2/CyclinA binding, anti-His/anti-Flag; active compounds read high; in the data active = z-score above about 3.2
TAR Tat displ: HIV-1 TAR-Tat binding disruption | AID 1259389 | z-score (no concentration beside the values) | 0.6% of 100,000 active | HIV-1 TAR RNA, Tat peptide displacement FRET; active compounds read high; active = z-score of 3 or more in at least 2 runs
* hit, by the source's call; . = no result given.

SMILES	CDC25B CDK2 inh	TAR Tat displ
C#CCn1c2ccccc2c2nc3ccccc3nc21	.	0.07
O=S1(=O)N(Cc2ccccc2Cl)CCCN1Cc1ccc(F)cc1Cl	0.06	1.07
O=C(Cn1c(=O)oc2cc(S(=O)(=O)N3CCc4ccccc43)ccc21)NCc1ccco1	-1.7	-0.52
COc1cc(C2CC(=O)N3CN(Cc4ccccc4)CSC3=C2C#N)cc(Br)c1O (centres undefined)	3.48*	0.52
COc1cccc(OC)c1C(=O)NN	-2.14	.
O=C(O)C1CCCN1c1ncc(Cl)cc1[N+](=O)[O-] (centres undefined)	.	-12.6
O=C(Cn1ncc2c([nH]c3ccccc32)c1=O)N1CCc2ccccc21	.	2.13
CCOC(=O)c1nn(-c2ccc(C)cc2)c(=O)c2c(N)scc12	17.8*	-5.45
CCOC(=O)C1=C(C)Nc2ncnn2C1c1ccc(O)cc1 (centres undefined)	-1.2	0.21
